# Values joined by “and” are separate entries in the source; they are usually repeats but may differ in a detail not shown here. Equal entries are not always repeated. The panel holds about 79,000 compounds, 15% with a hit somewhere; the sample as a whole holds those more often. Some compounds were tested as several samples or in several runs, with calls that do not always agree. Active and inactive are the calls of the source. Rule as the data show it: active = growth inhibition above about 70%; inactive = the rest.
# Experiments:
# [1] = NCI Yeast Anticancer Drug Screen. Data for the rad50 strain (AID 155);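 also: 0% = growth of vehicle-only cultures of the same strain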; settings: S. cerevisiae rad50 strain growth inhibition, stronger effect = higher value
# Outline: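 DNA repair mutant yeast, compound exposure, growth read-out; inhibition is taken relative to vehicle.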
# [2] = NCI Yeast Anticancer Drug Screen. Data for the mec2-1 strain (AID 157); settings: S. cerevisiae mec2-1 strain, stronger effect = higher value
# Outline: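 Compounds were applied to mec2-1 yeast cells. Their growth was then compared with that of vehicle-treated cultures to give growth inhibition.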
# [3] = NCI Yeast Anticancer Drug Screen. Data for the sgs1 mgt1 strain (AID 161);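 also: 0% = growth of cultures given vehicle only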; settings: S. cerevisiae sgs1 mgt1 strain, stronger effect = higher value
# Outline: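 Growth of a repair-deficient yeast mutant was monitored after compound treatment and expressed as inhibition relative to vehicle-treated cultures.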
# [4] = NCI Yeast Anticancer Drug Screen. Data for the cln2 rad14 strain (AID 165);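 also: 0% = growth equal to vehicle treated cultures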; settings: S. cerevisiae cln2 rad14 strain, stronger effect = higher value
# Outline: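 Strain: cln2 rad14 yeast, altered in cell cycle control and DNA damage repair. Read-out: growth inhibition vs vehicle.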
# [5] = NCI Yeast Anticancer Drug Screen. Data for the bub3 strain (AID 167); settings: S. cerevisiae bub3 mutant strain, stronger effect = higher value
# Outline: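 In this screen, a yeast mutant lacking normal mitotic checkpoint function is challenged with compound. Relative growth versus vehicle gives the inhibition value.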
# [6] = NCI Yeast Anticancer Drug Screen. Data for the mlh1 rad18 strain (AID 175); settings: S. cerevisiae mlh1 rad18 strain growth inhibition, stronger effect = higher value
# Outline: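 A repair-deficient yeast strain is exposed to test compound, and growth is scored relative to vehicle-treated controls.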
# [7] = at 5.0 µM (retest, dose inferred, filed as 0.5)
# [8] = at 50.0 µM (retest, dose inferred, filed as 5.0)
SMILES,"growth inhibition [1, 7]","growth inhibition [1, 8]",growth inhibition ([1]; at 50.0 µM),"growth inhibition [2, 7]","growth inhibition [2, 8]",growth inhibition ([2]; at 50.0 µM),"growth inhibition [3, 7]","growth inhibition [3, 8]",growth inhibition ([3]; at 50.0 µM),"growth inhibition [4, 7]","growth inhibition [4, 8]",growth inhibition ([4]; at 50.0 µM),"growth inhibition [5, 7]","growth inhibition [5, 8]",growth inhibition ([5]; at 50.0 µM),"growth inhibition [6, 7]","growth inhibition [6, 8]",growth inhibition ([6]; at 50.0 µM)
CCN(Cc1ccccc1)CC(O)c1ccc(Cl)c(Cl)c1 (stereo not given),-3% (inactive),99% (active),9.25% (inactive),-1% (inactive),99% (active),-12.7% (inactive),-2% (inactive),99% (active),20.1% (inactive),2% (inactive),99% (active),-23.4% (inactive),0% (inactive),98% (active),70.3% (active),-1% (inactive),99% (active),3.6% (inactive)
CC(C)(C)C[CH2][Hg][Cl],99% (active),99% (active),99.2% (active),100% (active),99% (active),99.7% (active),100% (active),100% (active),99.5% (active),99% (active),100% (active),99.5% (active),99% (active),99% (active),99.6% (active),100% (active),100% (active),99.5% (active)
CC#C[P+](c1ccccc1)(c1ccccc1)c1ccccc1,98% (active),98% (active),91.2% (active),87% (active),87% (active),92.9% (active),90% (active),90% (active),92.8% (active),91% (active),91% (active),90.8% (active),86% (active),86% (active),90.2% (active),95% (active),95% (active),88.8% (active)
CSc1nncc(=O)[nH]1.[Hg],99% (active),99% (active),99.2% (active),99% (active),99% (active),99.5% (active),100% (active),99% (active),99.5% (active),99% (active),99% (active),99.2% (active),99% (active),99% (active),99.2% (active),99% (active),99% (active),99.2% (active)
CCOC(=O)C1CC12c1ccccc1-c1ccccc12 (stereo not given),2% (inactive),23% (inactive),73.5% (active),-6% (inactive),29% (inactive),52.9% (inactive),-23% (inactive),48% (inactive),67.2% (inactive),-6% (inactive),-5% (inactive),19.8% (inactive),1% (inactive),4% (inactive),14.9% (inactive),-1% (inactive),41% (inactive),69.5% (inactive)
Oc1ccc(Cl)cc1Sc1cc(Cl)ccc1O,99% (active) and 98% (active) and 90% (active),100% (active) and 99% (active),99.3% (active) and 41% (inactive) and 99.6% (active),98% (active) and 94% (active) and 68% (inactive),100% (active) and 99% (active),99.5% (active) and 99.7% (active),96% (active) and 98% (active) and 88% (active),99% (active) and -8% (inactive),99.5% (active) and 99.6% (active) and 99.7% (active),98% (active) and 94% (active),100% (active) and 99% (active),99% (active) and 99.3% (active) and 99.2% (active),99% (active) and 88% (active) and 68% (inactive),100% (active) and 99% (active),99.3% (active) and 99.5% (active) and 99.6% (active),99% (active) and 89% (active),100% (active) and 99% (active),99.3% (active) and 99.5% (active) and 99.4% (active)
CCC[CH2][Sn]([Cl])([CH2]Cl)[CH2]CCC,97% (active),99% (active),99% (active),99% (active),100% (active),99.2% (active),98% (active),99% (active),99.4% (active),98% (active),98% (active),99.3% (active),98% (active),99% (active),99.3% (active),99% (active),99% (active),99.2% (active)
O=P(Nc1cccc(Cl)c1)(Oc1ccccc1)N(CCCl)CCCl (stereo not given),40% (inactive),40% (inactive),90.2% (active),30% (inactive),30% (inactive),90.2% (active),43% (inactive),43% (inactive),92.1% (active),20% (inactive),20% (inactive),89.8% (active),26% (inactive),26% (inactive),88.7% (active),21% (inactive),21% (inactive),88.2% (active)
CCC[CH2][Sn]1([CH2]CCC)[O]CC(CN(C)Cc2ccccc2)[O]1 (stereo not given),3% (inactive),3% (inactive),88.7% (active),12% (inactive),12% (inactive),90.1% (active),-5% (inactive),-5% (inactive),20.2% (inactive),-2% (inactive),-2% (inactive),89.2% (active),-1% (inactive),-1% (inactive),87.5% (active),0% (inactive),0% (inactive),81.8% (active)
Cc1ccc(P(=O)(c2ccc(C)cc2)c2ccc(C)cc2)cc1.Cc1ccc(P(=O)(c2ccc(C)cc2)c2ccc(C)cc2)cc1.[Cl][Sn]([Cl])([Cl])[Cl],4% (inactive),1% (inactive),-9.9% (inactive),0% (inactive),1% (inactive),0.85% (inactive),2% (inactive),6% (inactive),42.6% (inactive),4% (inactive),8% (inactive),4.1% (inactive),13% (inactive),72% (active),76.2% (active),3% (inactive),1% (inactive),38% (inactive)
O=[N+]([O-])c1cc2c([N+](=O)[O-])cccc2o1,15% (inactive),98% (active),95.9% (active),8% (inactive),99% (active),99.7% (active),19% (inactive),99% (active),99.2% (active),0% (inactive),99% (active),97.3% (active),7% (inactive),98% (active),99.5% (active),74% (active),99% (active),99.5% (active)
COC12[C@@H]3N[C@@H]3CN1C1=C(C(=O)C(NCCSSCCNC3=C(C)C(=O)C4=C(C3=O)C(COC(N)=O)[C@]3(OC)C5N[C@@H]5CN43)=C(C)C1=O)[C@@H]2COC(N)=O (stereo not given in full),35% (inactive),73% (active),63.1% (inactive),18% (inactive),82% (active),49% (inactive),41% (inactive),74% (active),3.55% (inactive),19% (inactive),53% (inactive),39.4% (inactive),17% (inactive),52% (inactive),-8.85% (inactive),54% (inactive),93% (active),79% (active)
C/C(=N\Nc1ccccn1)C1CC[N-]C2C(O)CCCC12.C/C(=N\Nc1ccccn1)C1CC[N-]C2C(O)CCCC12.[Cu+2] (stereo not given),98% (active),98% (active),99% (active),99% (active),99% (active),99.5% (active),98% (active),99% (active),99.4% (active),98% (active),97% (active),98.9% (active),99% (active),98% (active),99% (active),99% (active),98% (active),99.3% (active)
CN1c2cccc[c]2[Sn]([CH3])([CH3])[c]2ccccc21,98% (active),99% (active),99.4% (active),99% (active),99% (active),99.2% (active),97% (active),99% (active),99.5% (active),77% (active),100% (active),94% (active),7% (inactive),99% (active),99.2% (active),98% (active),99% (active),99.3% (active)
COc1ccc2c(c1O)C13CCN(C)C(C2)C12C=CC(=O)C3c1c(O)ccc(O)c12 (stereo not given),-2% (inactive),59% (inactive),76.7% (active),13% (inactive),66% (inactive),66.5% (inactive),17% (inactive),77% (active),89.3% (active),-2% (inactive),41% (inactive),72.5% (active),-8% (inactive),55% (inactive),48.7% (inactive),17% (inactive),88% (active),84.5% (active)

# Reference: PubChem BioAssay (NCI)
